# Source: PubChem (National Center for Advancing Translational Sciences (NCATS))
# HCV inhibitor = blocks hepatitis C virus; Huh7.5.1 HCVcc-Cre infection, luciferase reporter, 44 h; Potency, µM (doses to about 41.8 µM), most hits filed as inhibitors; 3.4% of 340,000 active; AID 651820
#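 Cells seeded at 1,000/well and cultured 4 h, then compounds added followed by HCVcc-Cre virus (~0.5 moi). After 44 h further culture, luciferase substrate was added, plates held 15 min at room temperature, and luminescence read for 15 sec.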
# Sm TGR block = inhibitors of Schistosoma mansoni thioredoxin glutathione reductase; 3% of 360,000 active; Q962Y6; purified TGR, DTNB reduction, TNB absorbance 405 nm; Potency, µM (top dose mostly 114 µM), hits mostly inhibitors; further: nearly all actives have a fitted effect of over 60% in size
#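 TGR 20 nM + NADPH 100 uM (dispensed conc.), cpd preinc 15 min RT; start with NADPH (500 uM addition) then DTNB (15 mM addition). Kinetic TNB absorbance, 405 nm filter. Four-parameter Hill fit across titration.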
# Vaccinia mCherry = vaccinia inhibition (mCherry reporter); 0.63% of 310,000 active; Vaccinia virus mCherry reporter infection, fluorescence; AID 720579; Potency, µM (top dose mostly 36.5 µM), hits mostly inhibitors; calls by dose curve; tested in A549 cells; further: nearly all actives have a fitted effect of over 35% in size
# FMDV inh = foot and mouth disease virus antiviral activity. FMDV antiviral cell-based qHTS. Potency, µM (highest dose often 57.9 µM), most hits filed as inhibitors. 1.2% of 410,000 active. AID 1159524; calls by dose curve; tested in HEK293T cells; further: read-out not given here; nearly all actives have a fitted effect of over 45% in size
# Vaccinia Venus = inhibitors of vaccinia virus (Venus reporter); Vaccinia virus Venus reporter expression, fluorescence; Potency, µM (series often up to 36.5 µM), hits mostly inhibitors; 0.46% of 330,000 active; calls by dose curve; tested in A549 cells; further: nearly all actives have a fitted effect of over 30% in size
# HCMV inh = blocks human cytomegalovirus replication; HFF cells, HCMV-luciferase reporter, 72 h; hits give low values; 4.5% of 410,000 active; activity change, negative = inhibition, % at 57.5 µM; AID 1259415; in the data active means activity change below about -60%; inconclusive means no clear call, values can overlap the other calls; inactive means above about -39%
#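 Screen run at 2 compound doses on HFFs infected with reporter HCMV, MOI 1 PFU/cell. Luciferase activity from cell lysates at 72 h post infection gave inhibition relative to buffer-only and Salinomycin wells.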
# Numbers stand for hits; – = inactive; ? = inconclusive; · = no result given. In the library only some 9.3% were active in any assay of this set; here they are far more common. Unless noted, the call rests on the fitted dose curve; in most records, active means well fitted curve in the direction sought with a large enough effect; inconclusive means small, poorly fitted or top-dose-only effect, or another doubt; inactive means no such curve, though single readings can be large; an effect the other way counts as inactive or inconclusive.
SMILES,HCV inhibitor,Sm TGR block,Vaccinia mCherry,FMDV inh,Vaccinia Venus,HCMV inh
O=C(Nc1ccccc1)C1=C[C@@H](c2csc3ccccc23)C[C@@H](OCc2ccc(CO)cc2)O1,0.32µM,–,–,–,?,–
CCCn1c2ccc(/C(C)=N\O)cc2c2cc(/C(C)=N/O)ccc21,12.6µM,–,–,–,–,–
CCn1cc(C(=O)O)c(=O)c2cc(F)c(N3CCN(S(=O)(=O)c4ccc(NC(=O)OC)cc4)CC3)cc21,–,–,–,–,–,-63
CC(=O)[C@]1(O)Cc2c(O)c3c(c(O)c2[C@@H](O[C@H]2C[C@H](N)[C@H](O)[C@H](C)O2)C1)C(=O)c1ccccc1C3=O,11µM,·,–,–,–,·
Nc1ccc(C(=O)Nc2ccc(OC(F)(F)C(F)F)c(NC(=O)c3ccc(N)cc3)c2)cc1,6.3µM,–,?,–,–,-68
CCOC(=O)CCCc1ccc(/C(C)=N/NC(=S)NC)cc1,–,–,·,–,·,-95
CC(C)=CCC/C(C)=C/CNC(=O)C[C@H]1C[C@H](C(=O)N(C(C)C)C(C)C)[C@@]2(C)c3[nH]c4ccc(Cl)cc4c3CCN2C1=O,–,·,?,?,?,–
CCOc1ccc(Oc2c(/C=N/NC(=O)COc3ccccc3OC)c(C)nn2-c2ccccc2)cc1,12.6µM,–,–,–,?,–
COC(=O)c1ccc(C)c(NS(=O)(=O)c2ccc(OC)cc2)c1,–,–,?,–,?,-91
CCN1CCN(C(=O)C2COc3ccccc3O2)CC1 (stereo not given),–,22µM,·,–,·,–
COc1ccc(CNS(=O)(=O)NCc2ccccc2)cc1OC,?,–,–,–,–,–
Cc1ccc(S(=O)(=O)N2[C@H](c3cccc(Cl)c3)CC(=O)[C@@H]3CN(S(=O)(=O)c4ccccc4C)[C@H](c4ccc(Cl)cc4)C[C@@H]32)cc1,·,·,–,?,–,-83
O=C(Nc1nc(-c2nc3ccccc3s2)cs1)c1ccco1,–,–,–,–,–,–
COCCNC(=S)c1ccc(Br)cc1,–,–,·,–,·,–
Cc1nc2ccc(NC(=O)c3ccc(Cl)c(S(=O)(=O)N(C)c4ccccc4)c3)cc2s1,?,–,?,8.9µM,?,-101
CCC(=O)NC(c1ccc(C)cc1)c1cc(Cl)c2cccnc2c1O (stereo not given),·,·,·,–,·,·
CC(C)CC(N)c1csc(NC(=O)c2cc(C(C)(C)C)nn2Cc2ccccc2)n1 (stereo not given),·,·,11µM,?,13µM,-96
COCCN(C(=O)CSc1n[nH]c(-c2ccc(OC)cc2)n1)c1c(N)n(Cc2ccccc2)c(=O)[nH]c1=O,–,–,–,–,–,–
O=C(O)c1cccc2c1C(=O)c1ccccc1-2,–,–,–,–,–,–
Cc1ccc(OCCn2cnc3c2c(=O)n(C)c(=O)n3C)cc1,3.5µM,–,–,?,–,-76
Cc1cccc(CC(=O)N2CCC(N3CCC(C(=O)N4CCOCC4)CC3)CC2)c1,–,–,–,–,–,–
CCN(CC)CCNC(=O)c1ccc(NC(=O)C2CCN(c3ncnc4sc(C)c(C)c34)CC2)cc1,13µM,–,·,?,·,-71
Cn1ccc(-c2cc(C(=O)O)c3ccccc3n2)n1,–,–,–,–,–,–
COc1cc(/C=C(\C#N)c2nc3ccc(C)cc3[nH]2)ccc1OC(C)C,·,–,–,–,–,-68
Cc1c(Cl)cccc1NC(=O)c1ncn(-c2ccccc2)n1,·,–,–,–,–,–
SMILES,HCV inhibitor,Sm TGR block,Vaccinia mCherry,FMDV inh,Vaccinia Venus,HCMV inh
CC(=O)c1ccc(N2CCN(S(=O)(=O)c3cc(-c4cc(C)no4)ccc3C(C)C)CC2)cc1,–,–,·,–,·,?
COc1cc(-c2coc3c(C(=O)Nc4ccc(C(C)C)cc4)cccc23)ccc1O,·,·,–,–,–,–
CC(=O)Nc1ccc(NC(=O)c2c(C)nn(Cc3ccccc3)c2Cl)cc1,–,–,?,–,–,–
CCC(C)n1c(=S)[nH]c2c(sc3ccc([N+](=O)[O-])cc32)c1=O (stereo not given),?,–,–,35.5µM,–,?
O=C(NCCOc1nc(N2CCCCC2)nc(N2CCOCC2)n1)Nc1ccccc1,8.91µM,–,–,–,–,-77.4
CC[N+](C)(CC)CCCOC(=O)C(O)(c1ccccc1)C1CCCCC1 (stereo not given),–,–,·,–,–,–
O=[N+]([O-])c1ccc2nc(NS(=O)(=O)c3ccc(Cl)cc3)sc2c1,–,–,–,–,–,–
c1ccc(CN2CCN(c3ncccn3)CC2)cc1,–,–,–,–,–,–
CC(/C=N/n1c(-c2ccncc2)n[nH]c1=S)=C\c1ccco1,–,32µM,·,–,·,?
Cc1cc(-n2c(C)cc(C(=O)COc3cc(F)ccc3[N+](=O)[O-])c2C)no1,?,–,·,–,·,?
CCOC(=O)NC1(Nc2ccc(C)cc2)Oc2ccccc2O1,?,40µM,–,–,–,–
